# Bead autofluor – counter-screen for toxin protease inhibitors: compound fluorescence; compound autofluorescence counterscreen, microsphere flow cytometry; active compounds read high; fluorescence intensity (concentration not given with the values); actives 3.1% (n = 360,000); AID 624483; in the data active = fluorescence intensity above about 16000; inconclusive = no clear call, values can overlap the other calls
# BoNT-A LC inh2 – inhibitors of Botulinum neurotoxin A light chain protease; multiplex microsphere protease substrate cleavage, flow cytometry; inhibition, % at 10 µM; actives 0.17% (n = 360,000); also: plate controls were buffer without enzyme for full effect and enzyme alone for no effect
# BoNT-F LC inh – BoNT F light chain protease inhibition; actives 0.22% (n = 360,000); inhibition, % at 10 µM; AID 588497; Multiplex microsphere protease cleavage assay, flow cytometry; in the data active = inhibition above about 35%, passing the limit was not always enough; inconclusive = no clear call, values can overlap the other calls; also: plate controls were buffer without enzyme for full effect and enzyme alone for no effect
# Anthrax LF inh2 – inhibitors of Bacillus anthracis lethal factor protease; multiplex microsphere protease cleavage assay, LF; inhibition, % at 10 µM; actives 0.12% (n = 360,000); AID 588501; also: plate controls were buffer without enzyme for full effect and enzyme alone for no effect
# Target sequence (P15917 whole entry, looked up): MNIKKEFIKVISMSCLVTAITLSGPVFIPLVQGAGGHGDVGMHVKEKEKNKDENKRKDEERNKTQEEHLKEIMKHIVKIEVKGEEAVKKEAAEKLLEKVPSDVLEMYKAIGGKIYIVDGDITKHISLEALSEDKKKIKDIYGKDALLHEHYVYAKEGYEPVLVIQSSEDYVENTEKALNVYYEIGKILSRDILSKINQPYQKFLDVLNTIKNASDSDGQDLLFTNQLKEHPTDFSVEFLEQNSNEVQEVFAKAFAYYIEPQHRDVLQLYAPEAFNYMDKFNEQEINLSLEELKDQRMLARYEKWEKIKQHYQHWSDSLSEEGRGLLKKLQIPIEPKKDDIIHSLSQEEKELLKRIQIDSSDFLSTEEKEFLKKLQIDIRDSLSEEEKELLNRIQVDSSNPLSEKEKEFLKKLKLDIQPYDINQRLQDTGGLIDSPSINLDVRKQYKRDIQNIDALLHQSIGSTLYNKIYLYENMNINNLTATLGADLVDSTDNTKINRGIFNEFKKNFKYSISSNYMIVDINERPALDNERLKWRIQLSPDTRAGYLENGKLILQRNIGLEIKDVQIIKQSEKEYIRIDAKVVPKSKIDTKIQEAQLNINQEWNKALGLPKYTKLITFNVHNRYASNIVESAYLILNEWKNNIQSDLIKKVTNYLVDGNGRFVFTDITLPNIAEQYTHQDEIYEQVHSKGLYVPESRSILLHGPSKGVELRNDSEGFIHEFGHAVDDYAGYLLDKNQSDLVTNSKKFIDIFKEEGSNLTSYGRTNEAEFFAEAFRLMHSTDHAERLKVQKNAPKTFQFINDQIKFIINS
# MazF activator – activators of E. coli MazEF toxin-antitoxin RNase. activation, % at 20 µM. FAM/BHQ RNA-DNA oligo cleavage fluorescence, 5 h. P0AE70. actives 0.32% (n = 350,000). AID 504720; in the data active = activation above about 50%
# * = called active by the depositor; u = inconclusive; x = not tested or not shown. The list is not random: actives were taken first. Their share in the collection is about 3.6%. Rule as the data show it, unless noted: active = inhibition above about 30%; inconclusive = no clear call, values can overlap the other calls; inactive = below that.
SMILES,Bead autofluor,BoNT-A LC inh2,BoNT-F LC inh,Anthrax LF inh2,MazF activator
COc1ccc(CCN=c2c([N+](=O)[O-])nn(-c3cccc(C)c3)n2O)cc1OC,4431,4.4,40.5*,-3.9,-1.0
COc1ccc(/C=N/NC(=O)c2nnn(-c3nonc3N)c2CN(C)c2ccccc2)cc1,5274,2.5,11.2,4.3,6.2
CCOC(=O)N1CCC(NC(=O)c2cccn3c(=O)c4cc(Br)ccc4nc23)CC1,18434*,2.6,6.0,0.0,21.3
Cc1c(Br)c([N+](=O)[O-])nn1C(C)C(=O)NCc1cccnc1 (stereo not given),20382*,-1.3,-0.2,-7.5,2.5
O=C(CSc1nc(O)c(C2CCCCC2)c(=O)[nH]1)Nc1ccccc1Cl,3633,-0.2,-7.3,3.3,-5.3
CC(=O)N(C)c1ccc(NC(=O)c2ccccc2C(=O)O)cc1,21123*,u,3.2,-1.4,-0.6
CC(C)C[C@H](NS(=O)(=O)c1ccc(Br)cc1)C(=O)O,22565*,3.1,1.2,-2.3,1.9
COc1cccc(CNc2ccc(Br)cn2)c1O,24305*,u,-6.2,-1.2,-14.4
Cc1ccc2nc(NCCc3ccc(Cl)cc3)c3nncn3c2c1,3244,-2.0,-19.6,-3.1,79.8*
O=C(NCCS(=O)(=O)c1ccc(Br)cc1)c1ccc(Cl)cc1Cl,4712,-1.8,-2.1,0.4,-8.5
CC(NS(=O)(=O)c1ccc(CCC(=O)NCc2cccnc2)cc1)c1ccccc1 (stereo not given),20378*,-0.5,-1.4,-0.5,-8.4
O=c1c2cc(N3CCOCC3)ccc2[nH]c(=S)n1Cc1cccc(Cl)c1,23197*,0.1,-1.3,-0.6,-5.6
COc1ccc(N2CCc3c(C)nc4c(OC)cccc4c32)cc1,4379,0.2,-0.8,-0.4,-0.6
CN(C)S(=O)(=O)c1ccc(S(=O)(=O)NCc2ccc3c(c2)OCO3)cc1,2948,4.0,38.0*,1.8,-17.6
CC1(C)CC(NC(=O)C23CCC(C)(/C(=N/O)C2)C3(C)C)CC(C)(C)N1 (stereo not given),22387*,u,-0.9,0.5,8.2
CCCCC(=O)Nc1ccc(C(=O)Nc2nnc(COC)s2)cc1,21834*,3.2,3.0,-9.4,-1.2
COc1cc(OC)cc(C(=O)NC2CCN(Cc3nnnn3Cc3cccs3)CC2)c1,25214*,-7.3,-5.2,-1.8,-2.5
CC(C)N=Cc1c(O)[nH]c2ccccc12,21450*,-2.5,-4.4,-2.3,-2.0
Cn1c(=O)c2c(nc(NCCCN3CCOCC3)n2Cc2cccc(Cl)c2)n(C)c1=O,22276*,1.7,6.4,-0.7,-1.6
COC(=O)Cn1c(=O)c2c(nc(Br)n2CC(=O)OC)n(C)c1=O,22104*,3.1,2.2,-3.0,0.0
c1ccc(C(CN2CCCCC2)Oc2ccccn2)cc1 (stereo not given),3065,-0.3,4.0,-1.1,8.3
O=C(CSc1nnc2n(C3CCCCC3)c(=O)c3ccccc3n12)OC1CCCCC1,19972*,-1.8,-3.8,0.3,-2.5
O=C(CSCc1ccccc1)Nc1ccc(F)c(F)c1,2121,-0.4,-2.7,-2.1,-2.1
NC(=O)COc1cccc2cccnc12,16622*,14.6,12.5,-11.1,0.0
Cc1onc(-c2ccccc2)c1C(=O)Nc1ccc(Cl)c(S(=O)(=O)N2CCOCC2)c1,3975,1.1,7.4,-2.4,2.5
SMILES,Bead autofluor,BoNT-A LC inh2,BoNT-F LC inh,Anthrax LF inh2,MazF activator
COc1ccc(/C=N/NC(=O)c2ccncc2)cc1CSc1nc2ccccc2s1,10272,1.5,-3.0,0.4,-12.9
CC(C)CCN=Cc1c(O)n(-c2ccccc2)c(=O)c2ccccc12,22931*,u,1.4,-1.3,-0.8
CS(=O)(=O)Nc1cccc(C2=NN(C(=O)c3ccc(F)cc3)C(c3cccs3)C2)c1 (stereo not given),3404,0.5,-7.5,-14.6,6.9
O=c1c2oc3ccccc3c2ncn1Cc1ccccc1Cl,10056,-0.1,-1.3,-7.3,15.2
COc1ccccc1CNS(=O)(=O)c1cc(C(=O)NCC2CCCO2)c(Cl)cc1Cl (stereo not given),3755,-0.1,-1.6,2.0,8.6
O=C(C1CCCN(c2ncccn2)C1)N1CCc2ccccc21 (stereo not given),17813*,-5.0,-7.6,-4.4,0.6
Nc1nc(Cn2nnc(-c3ccccc3Cl)n2)nc(N2CCOCC2)n1,23188*,u,-3.8,-3.9,-7.2
O=C(CCCn1c(=S)[nH]c2cc3c(cc2c1=O)OCO3)N1CCN(c2ccccc2F)CC1,9260,0.2,6.6,-3.3,10.8
CC(C)(C)c1ccccc1NC(=O)CN1C(=O)NC(Cc2ccccc2)C1=O (stereo not given),u,1.1,-5.6,-2.9,0.3
COc1ccccc1NC(=O)C1CCN(S(=O)(=O)c2ccc3c(c2)NC(=O)CO3)CC1,6023,-1.0,-0.7,-2.4,1.6
CCn1c(SCc2nnc(-c3ccccc3)o2)nnc1-c1ccc(S(=O)(=O)N2CCCC2)cc1,23063*,-1.3,-3.2,0.1,6.9
CC(C)CN(C(=O)c1cccc(S(=O)(=O)N2CCN(C)CC2)c1)C1CCS(=O)(=O)C1 (stereo not given),u,-2.6,-8.8,-1.3,-2.7
CCn1c(=O)c(C(=O)NCc2ccccc2Cl)c(O)c2ccccc21,3425,1.5,23.1,-9.2,-3.3
COc1cc(/C=C/C(=O)OCC(=O)NCCc2ccc(S(N)(=O)=O)cc2)ccc1OCC#N,5788,1.9,-7.3,1.9,1.8
O=C(c1cc(C2CC2)nn1-c1ccccc1)N1CCN(S(=O)(=O)c2c(F)cccc2F)CC1,3491,-0.4,-6.7,1.3,3.6
Cc1cccc(NC(=O)C2CCN(S(=O)(=O)c3cccs3)CC2)n1,17032*,u,-5.4,-0.2,-2.7
Nc1ncnc2c1ncn2[C@@H]1O[C@H](C(=O)N(CCC2=CCCCC2)CC2CC2)[C@@H](O)[C@H]1O,5827,-0.2,1.5,-5.5,x
Cc1ccc(CNC(=O)C(OC(=O)c2ccco2)C(C)C)cc1 (stereo not given),11765,-0.7,-12.3,-3.6,-1.8
COC(=O)CC1COc2ccccc2N1C(=O)c1ccc(Cl)cc1 (stereo not given),23189*,-1.9,-1.2,-7.4,6.0
CC(=O)c1ccc(NC(=O)NC2CC(=O)N(c3ccc4c(c3)OCCO4)C2)cc1 (stereo not given),6741,-0.7,-5.8,-2.4,7.1
Cc1ccc(C(=O)Nc2nc(=O)n(C)s2)cc1,22548*,u,0.2,-1.7,7.5
CN(C)C(=O)CSc1nnc(CCN)o1,22720*,-0.6,1.3,-0.5,-1.0
CC(C)NS(=O)(=O)c1ccc(CCC(=O)NCc2cccnc2)cc1,3322,1.3,-22.4,3.9,2.5
COc1ccc(OCc2cc(C(=O)NC3CCOC(C)(C)C3)no2)c2ccccc12 (stereo not given),4805,-1.2,1.9,-4.6,x
COc1cc(OC)c(C(=O)OCC(=O)N2CCOCC2)cc1OC,3621,-3.9,-21.7,-4.7,7.3
SMILES,Bead autofluor,BoNT-A LC inh2,BoNT-F LC inh,Anthrax LF inh2,MazF activator
COc1cccc(C(=O)NCC2CCN(c3ccc(S(=O)(=O)N4CCOCC4)cc3)CC2)c1,10368,-13.0,25.0,-2.1,0.7
COc1ccc(CNc2nc3nc(C)cc(C)n3n2)cc1,23427*,-2.7,-4.5,0.0,-0.9
CCS(=O)(=O)N1Cc2ccccc2CC1C(=O)N1CCN(c2cccc(C)c2C)CC1 (stereo not given),23317*,1.5,-1.7,-5.1,6.7
NC(=O)c1ccc(-c2ncc(-c3ccccc3)o2)cc1,18854*,5.9,6.3,-2.3,-1.8
CCOc1ccc(CNC(=O)CCn2c(=O)oc3ccccc32)cc1,16172*,0.6,-2.4,-5.0,0.4
COc1cc([N+](=O)[O-])cc(/C=N/NC(=O)C(C)Nc2ccccc2C)c1O (stereo not given),2594,-0.8,-8.9,-1.9,-0.7
O=C1N=C(N2CCCCC2)S/C1=C\c1ccncc1,6205,-0.6,-1.4,-3.1,3.8

# Source: PubChem
